Holding throughout (test): universal protein binding microarray (PBM); transcription factors of Arabidopsis thaliana; high values mean tight binding
Common to all, as to settings: protein: recombinant; tags: GST; chain copies: 2; dsDNA, one strand shown

The target in one assay is T1, GST-ANAC092(1-176) (Arabidopsis thaliana, UniProt Q9FKA0 1-176).
T1 sequence: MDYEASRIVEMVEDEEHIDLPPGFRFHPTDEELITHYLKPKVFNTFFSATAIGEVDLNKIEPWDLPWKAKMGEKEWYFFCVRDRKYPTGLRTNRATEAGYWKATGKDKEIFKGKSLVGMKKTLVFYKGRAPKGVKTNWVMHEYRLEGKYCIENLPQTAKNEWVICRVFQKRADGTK
The method, boiled down: (§1)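 Cells were induced to make GST-tagged NAC-domain, full-length or DNA-binding-domain proteins, and zinc acetate was added for zinc-finger proteins. These proteins were purified on glutathione–Sepharose 4B, quantified by A280 or anti-GST western blot, and applied in duplicate at 200 to 500 nM final to custom all-10-mer Agilent 4 × 180K arrays that primer extension had made double-stranded. Binding is given as the normalised enrichment score (E-score) for scored gapped and ungapped 8-mers.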

Another assay has as its target GST-NTL6(1-168) (Arabidopsis thaliana, UniProt Q9SCK6 1-168). The method, boiled down:
as §1

Another assay addresses T2, GST-ANAC055(1-171) (Arabidopsis thaliana, UniProt Q9LDY8 1-171).
T2 sequence: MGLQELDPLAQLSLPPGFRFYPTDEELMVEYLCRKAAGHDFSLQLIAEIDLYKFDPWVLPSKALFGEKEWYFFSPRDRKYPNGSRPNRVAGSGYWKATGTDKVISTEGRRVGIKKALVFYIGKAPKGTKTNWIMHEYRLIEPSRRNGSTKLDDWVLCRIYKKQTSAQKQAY
The method, boiled down: as §1

Another assay addresses T3, GST-ATAF1 NAC domain (Arabidopsis thaliana, UniProt Q39013 7-158).
T3 sequence: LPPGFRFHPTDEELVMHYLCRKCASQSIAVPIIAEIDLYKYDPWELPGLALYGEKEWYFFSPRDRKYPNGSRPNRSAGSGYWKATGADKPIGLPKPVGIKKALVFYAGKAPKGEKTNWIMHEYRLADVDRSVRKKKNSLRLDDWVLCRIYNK
A digest of the protocol: as §1

The target in assay [1] is T4, GST-ANAC092(1-285) full length (Arabidopsis thaliana, UniProt Q9FKA0 1-285).
T4 sequence: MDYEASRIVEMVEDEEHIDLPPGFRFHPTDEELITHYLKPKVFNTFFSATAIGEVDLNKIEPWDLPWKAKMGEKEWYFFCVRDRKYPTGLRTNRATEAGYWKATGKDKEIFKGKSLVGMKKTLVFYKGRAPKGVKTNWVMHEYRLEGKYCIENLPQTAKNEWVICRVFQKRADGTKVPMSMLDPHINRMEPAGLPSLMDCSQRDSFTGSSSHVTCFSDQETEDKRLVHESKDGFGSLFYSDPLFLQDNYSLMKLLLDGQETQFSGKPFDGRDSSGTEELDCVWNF
The method, boiled down: as §1

The target of another assay is T5, GST-NST2(1-184) (Arabidopsis thaliana, UniProt Q9M274 1-184).
T5 sequence: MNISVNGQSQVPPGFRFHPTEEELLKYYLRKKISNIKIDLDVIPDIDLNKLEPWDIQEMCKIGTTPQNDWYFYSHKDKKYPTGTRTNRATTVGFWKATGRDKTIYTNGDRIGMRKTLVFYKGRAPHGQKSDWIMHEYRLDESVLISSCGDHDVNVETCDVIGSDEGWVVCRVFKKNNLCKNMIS
The method, boiled down:
as §1

A further assay addresses T6, GST-NTL8 NAC domain (Arabidopsis thaliana, UniProt Q9XIN7 14-156).
T6 sequence: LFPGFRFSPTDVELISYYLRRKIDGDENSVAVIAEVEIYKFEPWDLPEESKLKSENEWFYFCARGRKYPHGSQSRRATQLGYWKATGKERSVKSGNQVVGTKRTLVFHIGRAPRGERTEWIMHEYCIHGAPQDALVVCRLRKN
A digest of the protocol: as §1

Another assay deals with T7, GST-SND1(1-203) (Arabidopsis thaliana, UniProt Q9LPI7 1-203).
T7 sequence: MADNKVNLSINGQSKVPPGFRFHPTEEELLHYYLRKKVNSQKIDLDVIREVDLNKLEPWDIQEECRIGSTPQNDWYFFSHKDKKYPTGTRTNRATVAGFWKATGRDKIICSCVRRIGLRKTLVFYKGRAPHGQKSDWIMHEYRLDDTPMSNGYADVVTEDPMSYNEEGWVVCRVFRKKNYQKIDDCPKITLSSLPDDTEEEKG
The method, boiled down: as §1

The next assay concerns the target T8, GST-VND3 NAC domain (Arabidopsis thaliana, UniProt Q9FH59 12-162).
T8 sequence: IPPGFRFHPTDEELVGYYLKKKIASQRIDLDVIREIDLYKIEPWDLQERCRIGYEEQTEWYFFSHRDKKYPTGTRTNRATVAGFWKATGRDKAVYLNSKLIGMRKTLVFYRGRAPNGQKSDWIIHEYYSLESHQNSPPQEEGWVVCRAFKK
The method, boiled down: as §1

The next assay has as its target T9, GST-VND7 NAC domain (Arabidopsis thaliana, UniProt Q9C8W9 9-158).
T9 sequence: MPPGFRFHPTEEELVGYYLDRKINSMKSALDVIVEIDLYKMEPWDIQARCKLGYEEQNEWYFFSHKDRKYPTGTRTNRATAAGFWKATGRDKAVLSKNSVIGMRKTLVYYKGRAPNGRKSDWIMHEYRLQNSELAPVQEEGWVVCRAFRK
A digest of the protocol: as §1

Another assay concerns the target T10, GST-ANAC019 NAC domain (Arabidopsis thaliana, UniProt Q9C932 14-162).
T10 sequence: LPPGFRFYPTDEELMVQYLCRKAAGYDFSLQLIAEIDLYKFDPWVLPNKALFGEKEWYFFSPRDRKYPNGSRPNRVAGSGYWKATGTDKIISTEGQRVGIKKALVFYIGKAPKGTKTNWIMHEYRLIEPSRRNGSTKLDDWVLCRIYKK
A digest of the protocol:
as §1

Chain of GST-NTL6(1-168) (Q9SCK6 1-168): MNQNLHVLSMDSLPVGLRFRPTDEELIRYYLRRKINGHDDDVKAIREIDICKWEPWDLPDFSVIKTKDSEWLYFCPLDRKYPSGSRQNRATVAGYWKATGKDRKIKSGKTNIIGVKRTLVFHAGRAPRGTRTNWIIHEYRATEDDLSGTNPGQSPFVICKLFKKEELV

Turning to GCAAGAAA, the binding signal with GST-ANAC092(1-176) amounted to 0.295 E-score; in the assay with GST-NTL6(1-168) it was 0.306 E-score; with GST-ANAC055(1-171), 0.0836 E-score; with GST-ATAF1 NAC domain it was 0.189 E-score; in [1], 0.401 E-score; with GST-NST2(1-184), 0.201 E-score. Moreover, the binding signal in the assay with GST-NTL8 NAC domain came out at 0.229 E-score; with GST-SND1(1-203), 0.307 E-score; with GST-VND3 NAC domain, 0.12 E-score; with GST-VND7 NAC domain, 0.0827 E-score.

With CTTGCTTA, the binding signal is 0.251 E-score with GST-ANAC092(1-176); 0.416 E-score with GST-NTL6(1-168); 0.0719 E-score in the assay with GST-ANAC019 NAC domain; 0.136 E-score with GST-ATAF1 NAC domain; 0.347 E-score in assay [1]; 0.17 E-score with GST-NST2(1-184). Moreover, the binding signal stood at 0.194 E-score with GST-NTL8 NAC domain, 0.437 E-score with GST-SND1(1-203), 0.124 E-score with GST-VND3 NAC domain and 0.0501 E-score with GST-VND7 NAC domain.

Regarding TACGCCAA, the binding signal with GST-ANAC092(1-176) was 0.413 E-score; with GST-NTL6(1-168), 0.0645 E-score; with GST-ANAC019 NAC domain, 0.0981 E-score; with GST-ANAC055(1-171) it was 0.172 E-score; in the assay with GST-ATAF1 NAC domain it was 0.309 E-score; in [1], 0.439 E-score. The binding signal with GST-NST2(1-184) stood at 0.251 E-score; with GST-NTL8 NAC domain, 0.0846 E-score; in the assay with GST-SND1(1-203), 0.454 E-score; with GST-VND3 NAC domain, 0.171 E-score; with GST-VND7 NAC domain it was 0.244 E-score.

For the sequence GCAAGCAA, the binding signal was 0.367 E-score with GST-ANAC092(1-176); 0.26 E-score with GST-NTL6(1-168); 0.167 E-score with GST-ANAC019 NAC domain; 0.0669 E-score in the assay with GST-ANAC055(1-171); 0.42 E-score in assay [1]; 0.28 E-score with GST-NST2(1-184). For the same sequence, the binding signal with GST-NTL8 NAC domain is 0.0916 E-score; with GST-SND1(1-203) it was 0.4 E-score; with GST-VND3 NAC domain, 0.0906 E-score; with GST-VND7 NAC domain it was 0.216 E-score.

For the sequence CAAGCAAC, the binding signal with GST-ANAC092(1-176) was found to be 0.426 E-score; with GST-NTL6(1-168), 0.239 E-score; with GST-ANAC019 NAC domain it was 0.1 E-score; with GST-ANAC055(1-171), 0.139 E-score; in assay [1] it was 0.442 E-score; with GST-NST2(1-184), 0.311 E-score. For the same sequence, the binding signal with GST-NTL8 NAC domain was found to be 0.13 E-score; with GST-SND1(1-203), 0.435 E-score; with GST-VND3 NAC domain it was 0.164 E-score; with GST-VND7 NAC domain it was 0.139 E-score.

Turning to CGAAGTAA, the binding signal with GST-ANAC092(1-176) is 0.199 E-score; with GST-NTL6(1-168), 0.448 E-score; with GST-ANAC019 NAC domain it was 0.128 E-score; with GST-ANAC055(1-171) it was 0.143 E-score; with GST-ATAF1 NAC domain, 0.23 E-score; in assay [1] it was 0.279 E-score. Besides, the binding signal worked out at 0.223 E-score with GST-NST2(1-184); 0.416 E-score with GST-NTL8 NAC domain; 0.303 E-score with GST-SND1(1-203); 0.138 E-score with GST-VND3 NAC domain; 0.19 E-score with GST-VND7 NAC domain.

CTAAGTTA: the binding signal with GST-ANAC092(1-176) turned out to be 0.294 E-score; with GST-NTL6(1-168) it was 0.393 E-score; with GST-ANAC055(1-171), 0.13 E-score; with GST-ATAF1 NAC domain, 0.173 E-score; in [1], 0.279 E-score; with GST-NST2(1-184), 0.282 E-score. Moreover, the figures for the binding signal with GST-SND1(1-203), with GST-VND3 NAC domain and with GST-VND7 NAC domain were 0.413 E-score, 0.21 E-score and 0.0803 E-score, respectively.
